Measured values reported in the supplement of paper PMC3334620.
Over roughly 33,000 sequences, “E-score (-0.5 to 0.5)” has its median near -0.011; the highest 2% begin near 0.28. What follows is part of a selection rich in the highest values, with near analogues and random picks from the rest.

Each sequence was assayed against T1, Gcr1 (UniProt P07261) (assay: PBM E-score (8-mer binding enrichment) (E-score (-0.5 to 0.5)); higher = stronger / more preferred TF binding). Conditions: protein concentration: 100 nM; construct: GST-full length.
T1 sequence: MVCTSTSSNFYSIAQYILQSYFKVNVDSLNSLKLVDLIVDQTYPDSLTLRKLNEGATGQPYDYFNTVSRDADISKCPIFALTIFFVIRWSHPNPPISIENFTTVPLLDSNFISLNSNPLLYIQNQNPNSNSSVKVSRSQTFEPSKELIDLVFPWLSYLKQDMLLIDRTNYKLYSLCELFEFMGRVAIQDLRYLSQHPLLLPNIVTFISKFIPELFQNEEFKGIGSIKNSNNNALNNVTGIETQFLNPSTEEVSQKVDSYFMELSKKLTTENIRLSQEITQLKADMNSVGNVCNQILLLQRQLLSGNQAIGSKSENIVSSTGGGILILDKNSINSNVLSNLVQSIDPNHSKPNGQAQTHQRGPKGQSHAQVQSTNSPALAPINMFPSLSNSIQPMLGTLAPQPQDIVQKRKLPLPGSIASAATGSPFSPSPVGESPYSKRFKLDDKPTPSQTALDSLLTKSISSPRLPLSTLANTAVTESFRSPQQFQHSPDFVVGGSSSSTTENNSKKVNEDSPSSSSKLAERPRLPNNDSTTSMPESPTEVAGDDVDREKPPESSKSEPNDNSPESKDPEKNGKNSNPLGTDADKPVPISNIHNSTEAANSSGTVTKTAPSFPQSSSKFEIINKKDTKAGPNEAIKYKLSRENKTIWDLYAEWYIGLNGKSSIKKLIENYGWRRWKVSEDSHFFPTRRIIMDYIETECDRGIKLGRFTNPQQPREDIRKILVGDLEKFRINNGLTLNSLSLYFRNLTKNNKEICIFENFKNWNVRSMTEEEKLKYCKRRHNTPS
Procedure, shortened: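 Each ungapped eight-base word and its reverse complement, pooled, received an E-score from the Universal PBM Analysis Suite. Underlying scans, normalised with masliner, recorded fluorescent anti-GST bound to GST-tagged yeast transcription factors. These were applied at about 100-200 nM to universal all-10-mer Agilent arrays double-stranded by primer extension.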

| Sequence | PBM E-score |
| --- | --- |
| ATTTGTCC | -0.109 |
| GGAAGCGA | 0.175 |
| GATGGCCA | -0.214 |
| TGGACCCA | 0.104 |
| GACAGACC | -0.157 |
| AGGCTGCC | 0.382 |
| GATGGGAA | 0.123 |
| GTTCCAAC | 0.0801 |
| GAGAGGAA | 0.128 |
| GCACGCCA | -0.0682 |
| GTTTTGGA | 0.122 |
| ATTACTGG | 0.362 |
| CCGAAGCC | 0.136 |
| AGGGATCG | -0.151 |
| CGTGCTGA | -0.14 |
| GTCACTAA | 0.107 |
| ATTCCTGG | 0.165 |
| TTGAAAAA | 0.0707 |
| GCTCGCGA | 0.0716 |
| TGATGCCA | -0.0459 |
| AGGGAAGA | -0.198 |
| AGATGCTC | 0.0444 |

| Sequence | PBM E-score |
| --- | --- |
| AATAGACT | 0.0888 |
| AGGGTTCA | -0.118 |
| GGCATCTA | 0.347 |
| GTACTGGA | 0.235 |
| GATGCTAC | 0.338 |
| GCAGCCAC | 0.383 |
| AATTTGTC | -0.00767 |
| GCTTCTTA | 0.338 |
| ACGTAGCT | 0.282 |
| CCTTTTCA | -0.164 |
| CACTAACG | 0.00491 |
| AATGCCAC | -0.0507 |
| AATTCCAG | 0.274 |
| CAGGGAGG | -0.257 |
| CCGGCACC | 0.28 |
| TACCACTA | 0.365 |
| ATCCCCAA | 0.0543 |
| ACAGCGTC | -0.0458 |
| CAAGCTTC | 0.232 |
| TGAGTCCA | 0.146 |
| GGGGTTTA | -0.117 |
| GATACTGC | -0.205 |

| Sequence | PBM E-score |
| --- | --- |
| CTTTTGAA | 0.1 |
| ACGTCCTA | 0.0954 |
| GATGCTGA | 0.312 |
| AACCTAAG | -0.0759 |
| GCGTCTCC | 0.317 |
| CGCAGCCG | 0.0939 |
| AAGGGCAC | -0.16 |
| AGGCGCCG | 0.354 |
| CTCCACAA | 0.0774 |
| GTTTTGTA | 0.0369 |
| CGAAGCCC | 0.268 |
| CAGGAACA | -0.125 |
| ACCTCCTC | -0.194 |
| GGGTTCCA | 0.419 |
| AGAATCCT | 0.252 |
| GAACTGGA | 0.303 |
| CGGAGTAC | -0.243 |
| CGGGCACC | 0.376 |
| TACTGGAA | 0.446 |
| AGACGCAT | 0.231 |
| GCAACCAC | 0.267 |
| AAATTTGG | 0.301 |

| Sequence | PBM E-score |
| --- | --- |
| AATCTTGA | 0.1 |
| ATGTGGTC | -0.0553 |
| GAATGGAA | 0.225 |
| ACCAGGAA | 0.0492 |
| AAGTTCCT | 0.163 |
| GATACCAA | 0.154 |
| ACGGCGCT | -0.00448 |
| CCGGCGTC | 0.402 |
| ATTCAGCC | 0.0229 |
| ACGGGAAT | 0.111 |
| GAGGCGCA | 0.0503 |
| CCCTGGCA | -0.00029 |
| AAGCAGGA | 0.0293 |
| CCTAAAGG | 0.0292 |
| GGATCAAC | -0.00409 |
| CGGATTTC | -0.122 |
| GGCTGCCA | 0.418 |
| CTGGAACC | 0.375 |
| AGTGGTGC | 0.305 |
| AGATGACG | -0.0775 |
